Calls of active or inactive are those of the source. The calls were made as follows: active = hit-call score of the fitted dose curve at least 0.9, where 1 is the maximum; inactive = score below 0.9.
Legend:
[1] = read-out: urokinase plasminogen activator (uPA), PLAU (gene 5328); test: BSK_KF3CT_uPA: BioMAP Diversity Plus: KF3CT Assay for urokinase plasminogen activator (uPA) Biomarker Activity (AID 2283075); conditions: primary human keratinocytes with fibroblasts; actives raise or lower the signal
Procedure, shortened: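 ELISA readout of uPA, analyzed for signal gain or loss relative to DMSO, from a human primary keratinocyte–foreskin fibroblast co-culture measured 24 h after chemical treatment.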

CD40, CD40 (gene 958) [2] = test: BSK_LPS_CD40: BioMAP Diversity Plus: LPS Assay for CD40 Biomarker Activity (AID 2283076); conditions: primary human HUVEC with PBMC; actives raise or lower the signal
Procedure, shortened: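 Primary human umbilical vein endothelial cells co-cultured with peripheral blood mononuclear cells, LPS-stimulated, were dosed with chemical and read 24 h later. CD40 levels were measured by ELISA and fitted bidirectionally against DMSO as negative control and baseline.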

[3] = read-out: E-selectin (Homo sapiens) (UniProt P16581); test: BSK_LPS_Eselectin: BioMAP Diversity Plus: LPS Assay for Eselectin Biomarker Activity (AID 2283077); conditions: primary human HUVEC with PBMC; actives raise or lower the signal
Procedure, shortened: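 Human umbilical vein endothelial cells co-cultured with peripheral blood mononuclear cells under LPS stimulation; E-selectin measured by ELISA 24 h after chemical dosing. Activity fitted bidirectionally against DMSO as negative control and baseline.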

[4] = read-out: Interleukin-8 (IL8), CXCL8 (gene 3576); test: BSK_LPS_IL8: BioMAP Diversity Plus: LPS Assay for Interleukin-8 (IL8) Biomarker Activity (AID 2283078); conditions: primary human HUVEC with PBMC; actives raise or lower the signal
Procedure, shortened: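 Human umbilical vein endothelial cells co-cultured with PBMC were stimulated with LPS; IL-8 levels were measured by ELISA 24 h after chemical dosing. Activity was fitted bidirectionally against DMSO as negative control and baseline.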

[5] = BSK_LPS_SRB: Viability Assessment in the BioMAP Diversity Plus: LPS Assay (AID 2283079); conditions: primary human HUVEC with PBMC;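 also: total protein by sulforhodamine B absorbance as a cytotoxicity measure; measured one day after compound addition; fitted in both directions against DMSO so loss or gain of signal counts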
Procedure, shortened: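 Human umbilical vein endothelial cells co-cultured with PBMC (LPS system) were dosed for 24 h. Total protein was stained with 0.1% sulforhodamine B after 10% TCA fixation, read at 560 nm, and fitted bidirectionally against DMSO baseline.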

[6] = read-out: Interleukin-1 alpha (IL1a), IL1A (gene 3552); test: BSK_LPS_IL1a: BioMAP Diversity Plus: LPS Assay for Interleukin-1 alpha (IL1a) Biomarker Activity (AID 2283080); conditions: primary human HUVEC with PBMC; actives raise or lower the signal
Procedure, shortened: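 Human umbilical vein endothelial cells co-cultured with peripheral blood mononuclear cells were LPS-stimulated and exposed to test chemicals for 24 h. IL-1 alpha was quantified by ELISA, with bidirectional curve fitting against DMSO as the negative control and baseline.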

[7] = read-out: Monocyte Chemoattractant Protein-1 (MCP1), CCL2 (gene 6347); test: BSK_LPS_MCP1: BioMAP Diversity Plus: LPS Assay for Monocyte Chemoattractant Protein-1 (MCP1) Biomarker Activity (AID 2283081); conditions: primary human HUVEC with PBMC; actives raise or lower the signal;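 as to AC50: secreted MCP-1 protein quantified by ELISA in culture supernatant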
Procedure, shortened: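 HUVEC plus PBMC co-culture (human primary cells, LPS system) exposed to test chemical for 24 h; MCP-1 measured by ELISA. Bidirectional curve fitting against DMSO baseline; parallel SRB total-protein staining flags overt cytotoxicity.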

[8] = BSK_LPS_PGE2: BioMAP Diversity Plus: LPS Assay for Prostaglandin E2 (PGE2) Biomarker Activity (AID 2283082); conditions: primary human HUVEC with PBMC; actives raise or lower the signal;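 as to AC50: secreted prostaglandin E2 measured by ELISA in LPS-stimulated co-culture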
Procedure, shortened: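 HUVEC plus PBMC co-culture stimulated with LPS; secreted PGE2 quantified by ELISA 24 h after chemical dosing. Activity fitted bidirectionally against DMSO as negative control and baseline; parallel SRB total-protein staining served as cytotoxicity check.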

[9] = read-out: Macrophage colony-stimulating factor (MCSF), CSF1 (gene 1435); test: BSK_LPS_MCSF: BioMAP Diversity Plus: LPS Assay for Macrophage colony-stimulating factor (MCSF) Biomarker Activity (AID 2283083); conditions: primary human HUVEC with PBMC; actives raise or lower the signal
Procedure, shortened: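 Human umbilical vein endothelial cells co-cultured with peripheral blood mononuclear cells were exposed to compound for 24 h. M-CSF levels were measured by ELISA, and bidirectional curve fitting used DMSO as the negative control and baseline.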

[10] = read-out: Tissue Factor, F3 (gene 2152); test: BSK_LPS_TissueFactor: BioMAP Diversity Plus: LPS Assay for Tissue Factor Biomarker Activity (AID 2283084); conditions: primary human HUVEC with PBMC; actives raise or lower the signal
Procedure, shortened: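 Human umbilical vein endothelial cells co-cultured with peripheral blood mononuclear cells were dosed and stimulated with LPS. Cell-surface CD142 was quantified by ELISA at 24 h. Activity was fitted bidirectionally against DMSO baseline.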

[11] = read-out: Tumor necrosis factor (Homo sapiens) (UniProt P01375); test: BSK_LPS_TNFa: BioMAP Diversity Plus: LPS Assay for Tumour Necrosis Factor alpha (TNFa) Biomarker Activity (AID 2283085); conditions: primary human HUVEC with PBMC; actives raise or lower the signal
Procedure, shortened: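 Human umbilical vein endothelial cells co-cultured with PBMC were exposed to test chemical and TNFa measured by ELISA 24 h after dosing. Bidirectional curve fitting was done relative to DMSO as negative control and baseline.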

[12] = read-out: Vascular cell adhesion molecule 1 (VCAM1), VCAM1 (gene 7412); test: BSK_LPS_VCAM1: BioMAP Diversity Plus: LPS Assay for Vascular cell adhesion molecule 1 (VCAM1) Biomarker Activity (AID 2283086); conditions: primary human HUVEC with PBMC; actives raise or lower the signal
Procedure, shortened: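 Human umbilical vein endothelial cells co-cultured with peripheral blood mononuclear cells under LPS stimulation were exposed to test chemical for 24 h. VCAM-1 levels were then measured by ELISA, with bidirectional curve fitting relative to DMSO as negative control and baseline.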

CD38, CD38 (gene 952) = test: BSK_SAg_CD38: BioMAP Diversity Plus: SAg Assay for CD38 Biomarker Activity (AID 2283087); conditions: primary human HUVEC with PBMC; actives raise or lower the signal
Procedure, shortened: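 Fluorescence ELISA of cell-surface CD38 served as the read-out, with either increase or decrease fitted against DMSO controls. Cells were a human umbilical vein endothelium plus PBMC co-culture under SEB/TSST-1 stimulation, measured 24 h after dosing.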

CD40, CD40 (gene 958) [13] = test: BSK_SAg_CD40: BioMAP Diversity Plus: SAg Assay for CD40 Biomarker Activity (AID 2283088); conditions: primary human HUVEC with PBMC; actives raise or lower the signal
Procedure, shortened: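 Human umbilical vein endothelial cells co-cultured with PBMC; CD40 levels measured by ELISA with fluorescence read-out 24 h after chemical dosing. Gain or loss of signal fitted bidirectionally against DMSO baseline.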

CD69, CD69 (gene 969) = test: BSK_SAg_CD69: BioMAP Diversity Plus: SAg Assay for CD69 Biomarker Activity (AID 2283089); conditions: primary human HUVEC with PBMC; actives raise or lower the signal;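 as to AC50: cell surface CD69 protein quantified by ELISA with fluorescence detection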
Procedure, shortened: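 ELISA, fluorescence read-out: CD69 on human umbilical vein endothelial cell + PBMC co-culture, 24 h post-dosing. Gain or loss of signal fitted bidirectionally against DMSO baseline.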

[14] = read-out: Monocyte Chemoattractant Protein-1 (MCP1), CCL2 (gene 6347); test: BSK_SAg_MCP1: BioMAP Diversity Plus: SAg Assay for Monocyte Chemoattractant Protein-1 (MCP1) Biomarker Activity (AID 2283090); conditions: primary human HUVEC with PBMC; actives raise or lower the signal
Procedure, shortened: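 MCP-1 levels in the endothelial–PBMC SAg co-culture were quantified by ELISA at 24 h post-dosing; both increases and decreases versus DMSO scored. Cytotoxicity monitored by SRB total protein in parallel cultures.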

[15] = read-out: E-selectin (Homo sapiens) (UniProt P16581); test: BSK_SAg_Eselectin: BioMAP Diversity Plus: SAg Assay for Eselectin Biomarker Activity (AID 2283091); conditions: primary human HUVEC with PBMC; actives raise or lower the signal
Procedure, shortened: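 HUVEC co-cultured with PBMC, compound dosed then read at 24 h; E-selectin measured by ELISA. Activity fitted bidirectionally against DMSO as negative control and baseline.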

[16] = read-out: Monokine induced gamma interferon (MIG), CXCL9 (gene 4283); test: BSK_SAg_MIG: BioMAP Diversity Plus: SAg Assay for Monokine induced gamma interferon (MIG) Biomarker Activity (AID 2283092); conditions: primary human HUVEC with PBMC; actives raise or lower the signal
Procedure, shortened: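 ELISA readout of MIG/CXCL9; primary human umbilical vein endothelial cells co-cultured with peripheral blood mononuclear cells; 24 h post-dose; gain/loss fit vs DMSO baseline.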

[17] = BSK_SAg_PBMCCytotoxicity: PBMC Cytotoxicity Assessment in the BioMAP Diversity Plus: SAg Assay (AID 2283093); conditions: primary human HUVEC with PBMC;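 also: PBMC viability measured as Alamar Blue reduction fluorescence at 546/580 nm; fitted both ways against DMSO so a hit may be loss or gain of signal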;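 as to AC50: PBMC superantigen activated with SEB plus TSST-1 one hour after compound addition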
Procedure, shortened: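 Compound added to 75,000 PBMC/well for 1 h; SEB and TSST-1 then added at 20 ng/mL final each; 90 h incubation; Alamar Blue 6 h; read 546/580 nm ex/em. Activity fitted bidirectionally relative to DMSO baseline.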

[18] = read-out: Interleukin-8 (IL8), CXCL8 (gene 3576); test: BSK_SAg_IL8: BioMAP Diversity Plus: SAg Assay for Interleukin-8 (IL8) Biomarker Activity (AID 2283094); conditions: primary human HUVEC with PBMC; actives raise or lower the signal
Procedure, shortened: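 Human umbilical vein endothelial cells co-cultured with peripheral blood mononuclear cells; IL-8 measured by ELISA 24 h after chemical dosing. Bidirectional concentration-response fitting used DMSO as negative control and activity baseline.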

Measured: AC50

Tumor necrosis factor (Homo sapiens), sequence (P01375 whole entry, looked up): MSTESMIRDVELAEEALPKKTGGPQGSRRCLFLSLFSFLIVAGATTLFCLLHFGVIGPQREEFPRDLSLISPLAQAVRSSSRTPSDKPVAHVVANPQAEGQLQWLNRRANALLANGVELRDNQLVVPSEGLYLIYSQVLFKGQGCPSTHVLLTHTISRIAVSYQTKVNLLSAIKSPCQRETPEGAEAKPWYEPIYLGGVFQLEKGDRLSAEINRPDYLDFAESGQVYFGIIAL
E-selectin (Homo sapiens), sequence (P16581 whole entry, looked up): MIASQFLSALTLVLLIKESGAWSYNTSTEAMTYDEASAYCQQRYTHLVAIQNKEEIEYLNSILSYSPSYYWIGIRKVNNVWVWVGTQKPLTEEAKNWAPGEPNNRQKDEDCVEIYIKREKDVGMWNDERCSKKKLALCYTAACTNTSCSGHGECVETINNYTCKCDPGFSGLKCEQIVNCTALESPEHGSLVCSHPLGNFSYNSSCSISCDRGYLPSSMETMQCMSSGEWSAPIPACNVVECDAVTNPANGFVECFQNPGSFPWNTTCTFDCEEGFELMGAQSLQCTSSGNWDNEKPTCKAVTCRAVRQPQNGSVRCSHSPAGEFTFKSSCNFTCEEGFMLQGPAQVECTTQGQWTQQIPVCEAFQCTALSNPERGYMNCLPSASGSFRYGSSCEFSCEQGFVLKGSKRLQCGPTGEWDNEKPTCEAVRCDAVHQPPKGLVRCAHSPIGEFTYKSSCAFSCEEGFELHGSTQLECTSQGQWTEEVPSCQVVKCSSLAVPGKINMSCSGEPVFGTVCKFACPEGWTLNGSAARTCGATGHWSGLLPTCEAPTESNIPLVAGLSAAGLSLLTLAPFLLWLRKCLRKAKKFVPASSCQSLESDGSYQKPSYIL

CCOc1cccc(-n2cc(C(=O)N3CCN(c4cc(C(=O)O)c5ccccc5c4)CC3)nc2-c2ccc(C)cc2)c1
active: [1] 31.2 µM | CD40, CD40 (gene 958) [2] 14.2 µM | [3] 31.3 µM | [4] 27.2 µM | [5] 13.7 µM | [6] 19.2 µM | [7] 30.7 µM | [8] 29.4 µM | [9] 23.2 µM | [10] 19.2 µM | [11] 20.9 µM | [12] 14.2 µM | CD38, CD38 (gene 952) 28.2 µM | CD40, CD40 (gene 958) [13] 13.6 µM | CD69, CD69 (gene 969) 21.7 µM | [14] 28.3 µM | [15] 19.2 µM | [16] 35.4 µM | [17] 26.9 µM | [18] 11.4 µM

CCn1nc(Cc2ccccc2)cc1C1CCN(C[C@H]2C[C@H](N(C)[C@@H](C(=O)O)C(C)C)C[C@@H]2c2cccc(F)c2)CC1
inactive: all assays above

CCOCCO
inactive: all assays above

COc1ccc(/C=C/S(=O)(=O)NC(=O)c2ccc(C)cc2Cl)cc1
active: CD40, CD40 (gene 958) [13] 4.18 µM
not listed: [17]
inactive: all other assays above

CC(=O)c1ccc2c(c1)[C@H](NC(=O)c1ccc(F)cc1)[C@@H](O)C(C)(C)O2
inactive: all assays above

Nc1nc2ncc(CNc3ccc(C(=O)N[C@@H](CCC(=O)O)C(=O)O)cc3)nc2c(=O)[nH]1
not listed: [17]
inactive: all other assays above

COc1ccc(-n2nc(C(F)F)cc2-c2ccc(S(C)=O)cc2)cc1 (configuration not stated)
active: CD40, CD40 (gene 958) [2] 1.7 µM | [6] 4.92 µM | [8] 0.342 µM | [11] 2.57 µM | CD69, CD69 (gene 969) 2.28 µM | [14] 1.13 µM | [15] 1.21 µM | [18] 2.09 µM
not listed: CD38, CD38 (gene 952)
inactive: all other assays above

CCOCCOCCOCCO
not listed: [17]
inactive: all other assays above

CC(C)=CCC/C(C)=C/CO
not listed: [17]
inactive: all other assays above

Cn1c(=O)cc(Oc2ccc(F)cc2F)c2cnc(NCC(C)(C)O)nc21
active: [3] 3.35 µM | [4] 2.9 µM | [6] 3.97 µM | [7] 3.88 µM | [8] 1.76 µM | [10] 0.58 µM | [11] 5.06 µM | [18] 1.09 µM
not listed: [17]
inactive: all other assays above

CC(C)=CCCC(C)=CC=O
active: [12] 33.7 µM
not listed: [17]
inactive: all other assays above

Clc1nc(Cl)c(Cl)c(Cl)c1Cl
active: CD40, CD40 (gene 958) [2] 30.4 µM | [3] 30.9 µM | [4] 32.7 µM | [6] 14.4 µM | [7] 32.1 µM | [8] 15.1 µM | [9] 32.2 µM | [10] 33.1 µM | [11] 31.7 µM | [12] 32.3 µM | CD38, CD38 (gene 952) 34.4 µM | CD40, CD40 (gene 958) [13] 30 µM | CD69, CD69 (gene 969) 26.3 µM | [14] 31.4 µM | [15] 25.1 µM | [16] 31.2 µM | [18] 14.4 µM
inactive: [1] | [5]
